Assay results as given in PubChem BioAssay AID1159580 (chemical genetic matrix, 2015).
The whole screen tested about 5,500 compounds, of which about 2,000 (36%) were called active. Not shown: some 18% with an inconclusive outcome. This is one part of the list. Unmarked numbers belong to inactive results. Rule as the data show it: active = normalized growth mostly below about 0.91 (no sharp cut-off); inconclusive = no clear call, values can overlap the other calls; inactive = mostly above about 0.92.

Experiment: chemical genetic growth profiling, strain panel (AID 1159580);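 also: tested at 20 µM; growth read once vehicle control cultures reached saturation at 30 °C; 1 = growth at the plate median or of vehicle wells; lower values mean less growth of the strain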
Conditions: growth OD

Molecule `CCOP(=S)(OCC)Oc1nc(Cl)c(Cl)cc1Cl` has a normalized growth (S. cerevisiae deletion strains, locus YJR075W, strain HOC1, active compounds read low) of 0.999, a normalized growth (S. cerevisiae deletion strains, locus YKL009W, strain mrt4, active compounds read low) of 1 and a normalized growth (S. cerevisiae deletion strains, locus YKL068W, active compounds read low) of 0.99. The normalized growth (S. cerevisiae deletion strains, locus YKL085W, strain MDH1 (second series), active compounds read low) was 0.996, the normalized growth (S. cerevisiae deletion strains, locus YKL085W, strain MDH1, active compounds read low) was 0.996 and the normalized growth (S. cerevisiae deletion strains, locus YKL160W, strain elf1, active compounds read low) was 0.974. For the same molecule, the normalized growth (S. cerevisiae deletion strains, locus YKL190W, strain CNB1, active compounds read low) was 0.996, the normalized growth (S. cerevisiae deletion strains, locus YKR001C, strain vps1, active compounds read low) was 0.937 and the normalized growth (S. cerevisiae deletion strains, locus YKR026C, strain gcn3, active compounds read low) was 0.957. It also gave a normalized growth (S. cerevisiae deletion strains, locus YKR091W, strain srl3, active compounds read low) of 0.948, a normalized growth (S. cerevisiae deletion strains, locus YLL001W, strain dnm1, active compounds read low) of 0.927 and a normalized growth (S. cerevisiae deletion strains, locus YLL026W, active compounds read low) of 0.982. The normalized growth (S. cerevisiae deletion strains, locus YLL041C, strain sdh2, active compounds read low) was 0.954, the normalized growth (S. cerevisiae deletion strains, locus YLR027C, strain aat2, active compounds read low) was 0.967 and the normalized growth (S. cerevisiae deletion strains, locus YLR039C, strain RIC1, active compounds read low) was 0.898. For the same molecule, the normalized growth (S. cerevisiae deletion strains, locus YLR058C, strain SHM2, active compounds read low) was 0.998, the normalized growth (S. cerevisiae deletion strains, locus YLR102C, strain apc9, active compounds read low) was 0.986 and the normalized growth (S. cerevisiae deletion strains, locus YLR221C, strain rsa3, active compounds read low) was 0.852 (active). The normalized growth (S. cerevisiae deletion strains, locus YLR258W, strain gsy2, active compounds read low) was 0.965, the normalized growth (S. cerevisiae deletion strains, locus YLR262C, strain YPT6 (second series), active compounds read low) was 0.724 (active) and the normalized growth (S. cerevisiae deletion strains, locus YLR262C, strain YPT6, active compounds read low) was 0.945. For the same molecule, the normalized growth (S. cerevisiae deletion strains, locus YLR268W, strain sec22, active compounds read low) was 0.986, the normalized growth (S. cerevisiae deletion strains, locus YLR320W, strain mms22, active compounds read low) was 0.828 (active) and the normalized growth (S. cerevisiae deletion strains, locus YLR330W, strain CHS5, active compounds read low) was 1. The normalized growth (S. cerevisiae deletion strains, locus YLR342W, strain FKS1 (second series), active compounds read low) was 1.05, the normalized growth (S. cerevisiae deletion strains, locus YLR342W, strain FKS1, active compounds read low) was 0.945 and the normalized growth (S. cerevisiae deletion strains, locus YLR357W, strain rsc2, active compounds read low) was 0.932. For the same molecule, the normalized growth (S. cerevisiae deletion strains, locus YLR370C, strain arc18, active compounds read low) was 0.981, the normalized growth (S. cerevisiae deletion strains, locus YLR371W, strain rom2, active compounds read low) was 0.999 and the normalized growth (S. cerevisiae deletion strains, locus YLR384C, strain iki3, active compounds read low) was 0.989. For the same molecule, the normalized growth (S. cerevisiae deletion strains, locus YLR418C, strain cdc73, active compounds read low) was 0.938, the normalized growth (S. cerevisiae deletion strains, locus YML016C, strain PPZ1, active compounds read low) was 1 and the normalized growth (S. cerevisiae deletion strains, locus YML032C, strain rad52, active compounds read low) was 0.979. For the same molecule, the normalized growth (S. cerevisiae deletion strains, locus YML120C, strain ndi1, active compounds read low) was 0.946, the normalized growth (S. cerevisiae deletion strains, locus YML124C, strain tub3, active compounds read low) was 0.99 and the normalized growth (S. cerevisiae deletion strains, locus YMR058W, strain fet3, active compounds read low) was 0.921. It also gave a normalized growth (S. cerevisiae deletion strains, locus YMR078C, strain ctf18, active compounds read low) of 0.984, a normalized growth (S. cerevisiae deletion strains, locus YMR125W, strain sto1, active compounds read low) of 0.97 and a normalized growth (S. cerevisiae deletion strains, locus YMR129W, active compounds read low) of 0.953. The normalized growth (S. cerevisiae deletion strains, locus YMR205C, strain PFK2, active compounds read low) was 0.842 (active), the normalized growth (S. cerevisiae deletion strains, locus YMR223W, strain ubp8, active compounds read low) was 0.988 and the normalized growth (S. cerevisiae deletion strains, locus YMR231W, strain pep5, active compounds read low) was 0.968. For the same molecule, the normalized growth (S. cerevisiae deletion strains, locus YMR263W, strain SAP30, active compounds read low) was 1.04, the normalized growth (S. cerevisiae deletion strains, locus YMR307W, strain GAS1, active compounds read low) was 0.873 and the normalized growth (S. cerevisiae deletion strains, locus YNL067W, strain RPL9B, active compounds read low) was 1. For the same molecule, the normalized growth (S. cerevisiae deletion strains, locus YNL071W, strain lat1, active compounds read low) was 0.526 (active), the normalized growth (S. cerevisiae deletion strains, locus YNL128W, strain TEP1, active compounds read low) was 1.01 and the normalized growth (S. cerevisiae deletion strains, locus YNL153C, strain GIM3, active compounds read low) was 1.01. For the same molecule, the normalized growth (S. cerevisiae deletion strains, locus YNL209W, strain ssb2, active compounds read low) was 0.995, the normalized growth (S. cerevisiae deletion strains, locus YNL233W, strain BNI4, active compounds read low) was 0.993 and the normalized growth (S. cerevisiae deletion strains, locus YNL248C, strain rpa49, active compounds read low) was 0.93. For the same molecule, the normalized growth (S. cerevisiae deletion strains, locus YNL250W, strain rad50, active compounds read low) was 0.974, the normalized growth (S. cerevisiae deletion strains, locus YNL271C, strain bni1, active compounds read low) was 0.996 and the normalized growth (S. cerevisiae deletion strains, locus YNL298W, strain CLA4, active compounds read low) was 0.983. It also gave a normalized growth (S. cerevisiae deletion strains, locus YNL307C, strain MCK1, active compounds read low) of 0.932, a normalized growth (S. cerevisiae deletion strains, locus YNL322C, strain KRE1 (second series), active compounds read low) of 0.943 and a normalized growth (S. cerevisiae deletion strains, locus YNL322C, strain KRE1, active compounds read low) of 0.998. For the same molecule, the normalized growth (S. cerevisiae deletion strains, locus YNR049C, strain mso1, active compounds read low) was 0.959, the normalized growth (S. cerevisiae deletion strains, locus YNR052C, strain pop2, active compounds read low) was 0.994 and the normalized growth (S. cerevisiae deletion strains, locus YOL006C, strain TOP1, active compounds read low) was 0.861. For the same molecule, the normalized growth (S. cerevisiae deletion strains, locus YOL012C, strain htz1) was 0.789, the normalized growth (S. cerevisiae deletion strains, locus YOL147C, strain pex11, active compounds read low) was 0.977 and the normalized growth (S. cerevisiae deletion strains, locus YOR001W, strain rrp6, active compounds read low) was 0.986. The normalized growth (S. cerevisiae deletion strains, locus YOR061W, strain CKA2, active compounds read low) was 0.998, the normalized growth (S. cerevisiae deletion strains, locus YOR069W, strain VPS5, active compounds read low) was 0.997 and the normalized growth (S. cerevisiae deletion strains, locus YOR070C, strain gyp1, active compounds read low) was 0.982. The normalized growth (S. cerevisiae deletion strains, locus YOR080W, strain dia2, active compounds read low) was 1, the normalized growth (S. cerevisiae deletion strains, locus YOR083W, strain WHI5, active compounds read low) was 0.923 and the normalized growth (S. cerevisiae deletion strains, locus YOR106W, strain vam3, active compounds read low) was 0.844 (active). For the same molecule, the normalized growth (S. cerevisiae deletion strains, locus YOR136W, strain idh2, active compounds read low) was 0.992, the normalized growth (S. cerevisiae deletion strains, locus YOR144C, strain elg1, active compounds read low) was 0.987 and the normalized growth (S. cerevisiae deletion strains, locus YOR184W, strain ser1, active compounds read low) was 0.99. For the same molecule, the normalized growth (S. cerevisiae deletion strains, locus YOR265W, strain rbl2, active compounds read low) was 0.976, the normalized growth (S. cerevisiae deletion strains, locus YOR270C, strain vph1, active compounds read low) was 0.441 (active) and the normalized growth (S. cerevisiae deletion strains, locus YOR290C, strain snf2, active compounds read low) was 0.941. For the same molecule, the normalized growth (S. cerevisiae deletion strains, locus YOR316C, strain cot1, active compounds read low) was 0.991, the normalized growth (S. cerevisiae deletion strains, locus YPL051W, strain arl3, active compounds read low) was 0.974 and the normalized growth (S. cerevisiae deletion strains, locus YPL055C, strain LGE1, active compounds read low) was 1.04. For the same molecule, the normalized growth (S. cerevisiae deletion strains, locus YPL078C, strain atp4, active compounds read low) was 0.97, the normalized growth (S. cerevisiae deletion strains, locus YPL106C, strain sse1, active compounds read low) was 0.933 and the normalized growth (S. cerevisiae deletion strains, locus YPL240C, strain hsp82, active compounds read low) was 0.979. For the same molecule, the normalized growth (S. cerevisiae deletion strains, locus YPL241C, strain CIN2, active compounds read low) was 1, the normalized growth (S. cerevisiae deletion strains, locus YPR119W, strain clb2, active compounds read low) was 0.974 and the normalized growth (S. cerevisiae deletion strains, locus YPR141C, strain kar3, active compounds read low) was 0.986. It also gave a normalized growth (S. cerevisiae deletion strains, locus YPR163C, strain tif3, active compounds read low) of 1.02, a normalized growth (S. cerevisiae deletion strains, locus YPR167C, strain met16, active compounds read low) of 0.99 and a normalized growth (S. cerevisiae deletion strains, strain wtn01, active compounds read low) of 0.991. It also gave a normalized growth (S. cerevisiae strains, strain wild type, active compounds read low) of 0.995.
